Source: PubChem BioAssay (National Center for Advancing Translational Sciences (NCATS))
Most compounds without a hit are left out; they make up all but 5.3% or so of the library.
Marburg entry inh: qHTS for inhibitors of binding or entry into cells for Marburg Virus | Marburg virus pseudotyped entry inhibition, cell reporter | Potency, µM (highest dose often 37.8 µM), for the others: top-dose activity change, negative = inhibition, actives largely listed as inhibitors | 1.8% of 300,000 active | AID 540276, 2011; calls by dose curve; tested in HEK293 cells
FMDV antiviral: High Throughput Screening for Foot and Mouth Disease Virus Antivirals; FMDV antiviral cell-based qHTS; AID 1159524, 2015; Potency, µM (doses to about 57.9 µM), for inactives: at the top dose activity change, negative = inhibition, actives largely listed as inhibitors; 1.2% of 410,000 active; calls by dose curve; tested in HEK293T cells; also: read-out not given here; nearly all actives have a fitted effect of over 45% in size
Lassa entry inh: qHTS for Inhibitors of binding or entry into cells for Lassa Virus; Lassa virus pseudotype entry inhibition, cell reporter; Potency, µM (titrated, usually from 37.9 µM), inactives show at the highest dose activity change, negative = inhibition, actives largely listed as inhibitors; 1.2% of 300,000 active; calls by dose curve; tested in HEK293 cells; also: nearly all actives have a fitted effect of over 50% in size
HCV inhibitor: qHTS Assay for Inhibitors of Hepatitis C Virus (HCV) | Huh7.5.1 HCVcc-Cre infection, luciferase reporter, 44 h | Potency, µM (doses to about 41.8 µM), inactives show at the top dose activity change, negative = inhibition, hits mostly inhibitors | 3.4% of 340,000 active; active = well fitted inhibition curve with a large enough effect; inconclusive = small, poorly fitted or top-dose-only effect, or another doubt; inactive = no such curve, though single readings can be large or run the other way
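Luciferase read-out (15 sec integration) after a 15 min room-temperature substrate step quantifies HCVcc-Cre infection. Cells, 1,000 per well, had compound added 4 h post-plating, then virus at ~0.5 moi, and were cultured 44 h.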
VACV mCherry inh: qHTS for Stage-Specific Inhibitors of Vaccinia Orthopoxvirus: mCherry Reporter Primary qHTS | Vaccinia virus mCherry reporter infection, fluorescence | Potency, µM (top dose mostly 36.5 µM), inactives show top-dose activity change, negative = inhibition, usual class: inhibitors | 0.63% of 310,000 active | AID 720579, 2013; calls by dose curve; tested in A549 cells; also: nearly all actives have a fitted effect of over 35% in size
Vaccinia Venus: qHTS for Stage-Specific Inhibitors of Vaccinia Orthopoxvirus: Venus Reporter Primary qHTS | Vaccinia virus Venus reporter expression, fluorescence | Potency, µM (highest dose often 36.5 µM), for inactives: top-dose activity change, negative = inhibition, hits mostly inhibitors | 0.46% of 330,000 active | AID 720580, 2013; calls by dose curve; tested in A549 cells; also: nearly all actives have a fitted effect of over 30% in size
Numbers without * were called inactive; i = inactive; ? = inconclusive; . = no result given; [ ] = dose if it differs, or a comment. % is scaled to controls: 0 for no effect and ±100 for the full control effect; potency is read from the fitted curve at half-maximal effect.

SMILES | Marburg entry inh | FMDV antiviral | Lassa entry inh | HCV inhibitor | VACV mCherry inh | Vaccinia Venus
Cc1cc(=O)oc2c1ccc1oc(/C(=N/O)c3ccccc3)c(C)c12 | ? | ? | ? | 6.3µM* | . | .
Cc1ccnc(SCC(=O)n2c3c(c4ccccc42)CC(C)CC3)n1 (centres undefined) | 7% | 13% | -15% | ? | -16% | -11%
CCCCN1CC(COCc2ccccc2)Oc2cccc(Oc3ccc(C(C)C)cc3)c2S1(=O)=O (centres undefined) | . | 9% | -3%[46.1 µM] | -5% | -19% | ?
Cc1ccc(NS(=O)(=O)c2ccc(Cl)c(NC(=S)NC(=O)C3CCCCC3)c2)cc1Cl | ? | 0% | ? | 11µM* | ? | ?
COc1cc2c(cc1NC(=O)CSc1nc3ccccc3[nH]1)oc1ccccc12 | 21µM* | -3% | ? | 8.9µM* | ? | -21%
COc1ccccc1NC(=O)Cn1nnc(-c2ccccc2NS(=O)(=O)c2ccccc2)n1 | ? | ? | ? | ? | ? | -29%
CCOc1ccc(S(=O)(=O)/N=C(/c2ccccc2)N(C)C)cc1 | . | 33% | . | 12% | . | .
O=C(Oc1c(Cl)cc(Cl)c2cccnc12)c1cccs1 | ? | -20% | ? | ? | ? | ?
CS(=O)(=O)c1ccc(-c2cccc3c2OC(CNC(=O)c2ccnc(Cl)c2)C3)cc1 (centres undefined) | . | -23% | . | . | -5% | 0%
CC(C)CO/N=C1\C[C@@H](O)[C@@H](O)[C@@H]2[C@@H]3C(=O)N(C[C@@H]4CCCO4)C(=O)[C@@H]3CC[C@H]12 | 10%[14.2 µM] | . | . | . | . | .
Clc1ccc(-c2n[nH]c3c2CCCC3)cc1 | 0%[46.1 µM] | 42% | 16% | 10µM* | i | 1%
CCCn1c(NC(=O)c2ccc(Cl)c(S(=O)(=O)N3CCCC3)c2)nc2ccccc21 | ? | ? | ? | 2.5µM* | 11µM* | 25µM*
CCN(C[C@H]1N[C@@](Cc2ccccc2)(C(=O)OC)[C@H]2C(=O)N(Cc3ccccc3)C(=O)[C@@H]12)C(=O)Nc1ccc(C(F)(F)F)cc1 | . | -22% | . | 13µM* | ? | ?
COc1ccc2c(c1)c(CC(=O)O)c(C)n2C(=O)c1ccc(Cl)cc1 | ? | -21% | -12% | ? | -13% | ?
C[C@]12CCC(=O)C=C1CCC1C2CC[C@@]2(C)C1CC[C@]2(C)O (some centres undefined) | ? | -20% | ? | 2% | i | 0%
CCOC(=O)c1ccc(N=c2sc(C(=O)OC)cc(=O)n2CCCN2CCOCC2)cc1 | -4% | 16µM* | . | ? | -2% | 15%
O=C(Nc1ncc(Cc2cccc(C(F)(F)F)c2)s1)c1ccc(-c2cccc([N+](=O)[O-])c2)o1 | 16µM* | 0% | ? | ? | ? | -28%
CC1Cc2cc(S(=O)(=O)N3CCN(c4ccc(Cl)cc4)CC3)ccc2N1C(=O)C1CC1 (centres undefined) | ? | ? | ? | 6.3µM* | -14% | -11%
N/C(=N\OC(=O)Nc1ccccc1)c1ncc([N+](=O)[O-])s1 | ? | -4% | -18% | 13µM* | ? | ?
COc1cccc(C(=O)NC(C)c2cccc3ccccc23)c1OC (centres undefined) | 5.6µM* | -7% | ? | -26% | -5% | -1%
CC(C)(C)C1CCc2nc(NC(=O)Cc3cn4ccsc4n3)sc2C1 (centres undefined) | -6% | 41% | -2% | 22µM* | . | ?
O=C(Nc1ccc(-c2nc3cccnc3s2)cc1)C1CCCO1 (centres undefined) | 2.6µM* | -38% | ? | -15% | i | -3%
Cc1cc(C(=O)N/N=C/c2cc(N=Nc3ccccc3)ccc2O)n[nH]1 | 0.5µM* | 10% | 11µM* | 22µM* | ? | ?
CN(C)c1ccc(C(=O)N2CCCC(Cn3cc(C(=O)N4CCCC4)nn3)C2)cc1 (centres undefined) | . | -3% | . | . | i | -13%
Cc1ccccc1Cn1cc(S(=O)(=O)c2ccc(Cl)cc2)c(=O)c2cc3c(cc21)OCO3 | 18%[46.1 µM] | -19% | 10%[46.1 µM] | . | -8% | 1%
Cc1nc(SCCC(=O)O)c2cc(-c3ccccc3)sc2n1 | 4µM* | ? | ? | -7% | i | -8%
CCn1cc(C(=O)N2CCCC(C(=O)c3cccc(C(F)(F)F)c3)C2)cn1 (centres undefined) | . | -16% | . | . | i | -14%
